# Reference: the supplement of paper PMC8728848
# Only a selection was taken, and the strongest signals are over-represented in it overall.
# B1: PV12658A-bvu-496-32-496 (Bacteroides vulgatus) (protein)
# chain: DLDGAITTPAAVELALNGIYYSLPGNGFNVIFPTVSGSFKAGTMWRQEIVSAGNAVYYSERMLPTLSFSDATEWDADYAVIKNANFLETACNRMSDGEFSGNRRAEVLGEIAYLRALAYFNILVRYCEFWDMNSEYGVVMRNEAPSVSNALKARSSVADSYQYILDQLEIAIEKAPDWKKLSQASKEAAKALKARVLLYAGKYTEAVAAVNDAIDTNSPLPEANYGDVFDKFSTTKEILFARVFDQKDATNTSTRQQCYGNSPTKKQGYWGPTNEYVELVGDDPRADAIFSKVDSLMDSRSSAVAYNLKSVKKLLNDANDMPVIFSRVSELYLIKAEALYRSGASISEAYAPIRKLRERAGAEIILPANNEELETAIFNEWMLELSFENWHEWFAMIRFAGYTEKPDFTRLLALNKTLREALEKEYEKSEAQGDNYYQRIIDRRIDAIPSSEISSNLECKQNPGY
# Tests used:
# Assay in all cases: glycan array binding signal (z-score within array); higher = stronger binding
# Settings in all cases: glycan notation: IUPAC condensed, linker removed
# Fuc(a1-2)Gal(b1-4)Glc6S = target: Fuc(a1-2)Gal(b1-4)Glc6S
# Method in brief: (§1)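 Arrays were curated from the Consortium for Functional Glycomics database, 3228 in total, and kept only where the protein sequence was available. Binding is expressed as a within-array Z-score. This score was averaged across arrays of the same protein sequence at different concentrations or buffers and across linkers, and negative values can be read as non-binding.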
# [1] = target: Fuc(a1-2)Gal(b1-4)GlcNAc(b1-2)Man
# Method in brief: as §1
# [2] = target: Fuc(a1-2)Gal(b1-4)GlcNAc(b1-2)Man(a1-3)[Fuc(a1-2)Gal(b1-4)GlcNAc(b1-2)Man(a1-6)]Man(b1-4)GlcNAc(b1-4)[Fuc(a1-6)]GlcNAc
# Method in brief: as §1
# [3] = target: Fuc(a1-2)[Gal(a1-3)]Gal(b1-3)GlcNAc(b1-2)Man(a1-3)[Fuc(a1-2)[Gal(a1-3)]Gal(b1-3)GlcNAc(b1-2)Man(a1-6)]Man(b1-4)GlcNAc(b1-4)GlcNAc
# Method in brief: as §1
# [4] = target: Fuc(a1-2)[GalNAc(a1-3)]Gal(b1-4)GlcNAc
# Method in brief: as §1
# [5] = target: Fuc(a1-2)[GalNAc(a1-3)]Gal(b1-4)GlcNAc(b1-3)Gal(b1-4)GlcNAc(b1-3)Gal(b1-4)GlcNAc
# Method in brief: as §1
# Gal(a1-3)Gal(b1-3)GlcNAc = target: Gal(a1-3)Gal(b1-3)GlcNAc
# Method in brief: as §1
# [6] = target: Gal(a1-3)Gal(b1-3)GlcNAc(b1-3)GalNAc
# Method in brief: as §1
# [7] = target: Gal(a1-3)Gal(b1-4)GlcNAc(b1-2)Man(a1-3)[Gal(a1-3)Gal(b1-4)GlcNAc(b1-2)Man(a1-6)]Man(b1-4)GlcNAc(b1-4)GlcNAc
# Method in brief: as §1
# [8] = target: Gal(a1-3)Gal(b1-4)[Fuc(a1-3)]GlcNAc(b1-2)Man(a1-3)[Gal(a1-3)Gal(b1-4)[Fuc(a1-3)]GlcNAc(b1-2)Man(a1-6)]Man(b1-4)GlcNAc(b1-4)GlcNAc
# Method in brief: as §1
# [9] = target: Gal(a1-3)[Gal(a1-4)]Gal(b1-4)GlcNAc
# Method in brief: as §1
# [10] = target: Gal(a1-4)Gal(b1-4)GlcNAc(b1-2)Man(a1-3)[Gal(a1-4)Gal(b1-4)GlcNAc(b1-2)Man(a1-6)]Man(b1-4)GlcNAc(b1-4)GlcNAc
# Method in brief: as §1
# Gal(b1-2)Gal = target: Gal(b1-2)Gal
# Method in brief: as §1
# [11] = target: Gal(b1-3)GalNAc(b1-4)Gal(b1-4)Glc
# Method in brief: as §1
# Gal(b1-3)GlcNAc = target: Gal(b1-3)GlcNAc
# Method in brief: as §1
# [12] = target: Gal(b1-3)GlcNAc(b1-3)Gal(b1-4)GlcNAc(b1-2)[Gal(b1-3)GlcNAc(b1-3)Gal(b1-4)GlcNAc(b1-6)]Man(a1-6)[Gal(b1-3)GlcNAc(b1-3)Gal(b1-4)GlcNAc(b1-2)Man(a1-3)]Man(b1-4)GlcNAc(b1-4)[Fuc(a1-6)]GlcNAc
# Method in brief: as §1
# [13] = target: Gal(b1-3)GlcNAc(b1-3)Gal(b1-4)[Fuc(a1-3)]GlcNAc
# Method in brief: as §1
# Gal(b1-4)GlcNAc = target: Gal(b1-4)GlcNAc
# Method in brief: as §1
# [14] = target: Gal(b1-4)GlcNAc(b1-3)Gal(b1-3)GlcNAc
# Method in brief: as §1
# [15] = target: Gal(b1-4)GlcNAc(b1-3)Gal(b1-4)Glc
# Method in brief: as §1
# [16] = target: Gal(b1-4)GlcNAc(b1-3)Gal(b1-4)GlcNAc(b1-3)Gal(b1-4)GlcNAc(b1-3)Gal(b1-4)GlcNAc(b1-2)Man(a1-3)[Gal(b1-4)GlcNAc(b1-3)Gal(b1-4)GlcNAc(b1-3)Gal(b1-4)GlcNAc(b1-3)Gal(b1-4)GlcNAc(b1-2)Man(a1-6)]Man(b1-4)GlcNAc(b1-4)GlcNAc
# Method in brief: as §1
# [17] = target: Gal(b1-4)GlcNAc(b1-3)Gal(b1-4)GlcNAc(b1-3)GalNAc
# Method in brief: as §1
# [18] = target: Gal(b1-4)GlcNAc(b1-3)[Gal(b1-4)GlcNAc(b1-6)]Gal(b1-4)GlcNAc
# Method in brief: as §1
# [19] = target: Gal(b1-4)GlcNAc(b1-6)GalNAc
# Method in brief: as §1
# [20] = target: GalNAc(a1-3)GalNAc(b1-3)Gal(a1-4)Gal(b1-4)GlcNAc
# Method in brief: as §1
binder,measurement,setting,value
B1,glycan array binding signal (z-score),Fuc(a1-2)Gal(b1-4)Glc6S,-0.163
same,glycan array binding signal (z-score),[1],-0.199
same,glycan array binding signal (z-score),[2],0.201
same,glycan array binding signal (z-score),[3],3.63
same,glycan array binding signal (z-score),[4],-0.36
same,glycan array binding signal (z-score),[5],0.133
same,glycan array binding signal (z-score),Gal(a1-3)Gal(b1-3)GlcNAc,3.81
same,glycan array binding signal (z-score),[6],-0.252
same,glycan array binding signal (z-score),[7],4.55
same,glycan array binding signal (z-score),[8],0.883
same,glycan array binding signal (z-score),[9],1.73
same,glycan array binding signal (z-score),[10],7.57
same,glycan array binding signal (z-score),Gal(b1-2)Gal,-0.301
same,glycan array binding signal (z-score),[11],0.963
same,glycan array binding signal (z-score),Gal(b1-3)GlcNAc,-0.316
same,glycan array binding signal (z-score),[12],6.34
same,glycan array binding signal (z-score),[13],-0.533
same,glycan array binding signal (z-score),Gal(b1-4)GlcNAc,-0.258
same,glycan array binding signal (z-score),[14],-0.494
same,glycan array binding signal (z-score),[15],-0.266
same,glycan array binding signal (z-score),[16],5.64
same,glycan array binding signal (z-score),[17],3.98
same,glycan array binding signal (z-score),[18],0.41
same,glycan array binding signal (z-score),[19],-0.393
same,glycan array binding signal (z-score),[20],-0.573
